Shown are actives, neighbours in structure and some others; about 9.2% of the full set was active somewhere.
SMN2 splice enh – increases expression of the SMN2 splice variant; HEK293 SMN2-luciferase splicing reporter, luminescence, 30-36 h; Potency, µM (highest dose often 46.1 µM), inactives show top-dose activity change, positive = activation, hits mostly activators; 210,000 compounds, 2.8% hits; note: % of control where 0% means no effect; nearly all actives have a fitted effect of over 55% in size
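HEK293 cells carry an SMN2 […]–luciferase reporter in which exon 7 inclusion puts luciferase in frame. Cells were plated 10-12 h before compound addition, then incubated 30-36 h at 37C. ONE-Glo luminescence was read; sodium butyrate at 4.5 mM final served as control.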
Rab9 promoter act – activators of Rab9 promoter; Huh7 Rab9 promoter-luciferase reporter, luminescence, 24 h; Potency, µM (titrated, usually from 9.22 µM), for inactives: top-dose activation, negative = inhibition, hits mostly activators; 320,000 compounds, 2.8% hits; note: % of control where 0% means no effect; nearly all actives have a fitted effect of over 60% in size
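Luciferase signal after 10 min detection reagent at ambient indicates Rab9 promoter upregulation; stably transfected Huh7 cells were treated 24 h with compound in DMSO at 37 °C, 5% CO2.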
NPC1 prom act – NPC1 promoter activation. Huh7 NPC1 promoter luciferase reporter, 24 h. Potency, µM (highest dose often 9.22 µM), for the others: at the highest dose activation, actives largely listed as activators. 320,000 compounds, 2.4% hits. AID 485313; note: % of control where 0% means no effect; nearly all actives have a fitted effect of over 60% in size
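Huh7 cells stably carrying NPC1 promoter–luciferase, plated in Opti-MEM with 10% FBS for 2 h, were exposed to compound in DMSO for 24 h at 37 °C; luciferase reagent was added for 10 min and luminescence read.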
ELG1 repair inh – blocks ELG1-dependent DNA repair in HEK293T cells. HEK293T ELG1-luciferase reporter, luminescence, 16 h; DNA damage induced by 5-fluorouridine. Potency, µM (titrated, usually from 46.1 µM), inactives show top-dose activity change, negative = inhibition, usual class: inhibitors. 330,000 compounds, 2.3% hits; note: % is set by controls: 0 for no effect and ±100 for the full control effect; nearly all actives have a fitted effect of over 55% in size
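5-Fluorouridine DNA damage + compound/DMSO, 2,000 cells/well, 16 h, 37 °C/5% CO2. ONE-Glo, 30 min RT, luminescence. Readout = decrease in reporter signal.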
FLuc counter – firefly luciferase modulation, counter-screen for miR-21 project. AID 588342. 360,000 compounds, 6.9% hits. purified FLuc, Km substrates, luminescence inhibition. Potency, µM (doses to about 57.5 µM), for inactives: top-dose activity change, negative = inhibition, actives largely listed as inhibitors;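 note: plate controls were vehicle for no effect and reference inhibitor for full effect; nearly all actives have a fitted effect of over 55% in size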
Target sequence (P08659 whole entry, looked up): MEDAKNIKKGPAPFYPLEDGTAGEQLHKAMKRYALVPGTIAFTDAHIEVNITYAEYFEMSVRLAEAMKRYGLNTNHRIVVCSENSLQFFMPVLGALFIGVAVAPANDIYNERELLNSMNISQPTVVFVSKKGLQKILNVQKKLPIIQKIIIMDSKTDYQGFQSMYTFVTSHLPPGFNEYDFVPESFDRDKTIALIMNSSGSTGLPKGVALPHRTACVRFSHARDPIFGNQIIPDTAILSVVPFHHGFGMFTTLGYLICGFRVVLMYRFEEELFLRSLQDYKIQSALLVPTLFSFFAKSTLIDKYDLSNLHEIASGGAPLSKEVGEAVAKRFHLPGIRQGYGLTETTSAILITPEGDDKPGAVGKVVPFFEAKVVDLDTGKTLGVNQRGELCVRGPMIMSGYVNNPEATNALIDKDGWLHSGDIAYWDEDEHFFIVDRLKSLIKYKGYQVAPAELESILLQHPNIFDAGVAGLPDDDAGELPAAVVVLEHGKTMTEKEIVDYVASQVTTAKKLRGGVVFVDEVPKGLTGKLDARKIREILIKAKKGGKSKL
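Purified P. pyralis luciferase, 10 nM final, with Km-level 10 uM D-luciferin and 10 uM ATP in 50 mM Tris acetate pH 7.5, 10 mM Mg acetate, 0.01% Tween-20, 0.05% BSA; 6-point qHTS titration about 60 µM downward; luminescence read.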
ELG1 genotox – genotoxicity induction in ELG1-luciferase HEK293T cells; 330,000 compounds, 1.3% hits; HEK293T ELG1-luciferase reporter, luminescence, 16 h; AID 504466; Potency, µM (titrated, usually from 46 µM), for the others: at the highest dose activity change, positive = activation, usual class: activators; note: % of control where 0% means no effect; nearly all actives have a fitted effect of over 60% in size
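Genotoxicity was scored as increased ELG1-luciferase reporter signal, measured by ONE-Glo luminescence (30 min, room temperature). Compound or vehicle exposure of the HEK293T reporter cells lasted 16 hr at 37°C.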
Starred values were filed as active, the others as inactive; ? = inconclusive; · = not tested or not shown. Calls come from the whole dose curve; as a rule, active = well fitted curve in the direction sought with a large enough effect; inconclusive = small, poorly fitted or top-dose-only effect, or another doubt; inactive = no such curve, though single readings can be large; an effect the other way counts as inactive or inconclusive. Potency is the fitted concentration of half-maximal effect.

SMILES	SMN2 splice enh	Rab9 promoter act	NPC1 prom act	ELG1 repair inh	FLuc counter	ELG1 genotox
O=C(CN1C(=O)c2ccccc2S1(=O)=O)c1ccc2c(c1)OCCO2	·	-47%	-37%	?	5.4µM*	-12%
CC(=O)c1c(C)[nH]c(C(=O)CSc2nnc(-c3ccco3)n2Cc2ccccc2)c1C	-18%	-8%	2%	?	-6%	-14%
Cc1cccc(-n2ncc3c(Nc4ccc(Oc5ccc(Cl)cc5)cc4)ncnc32)c1	·	·	·	·	0%	·
CSc1ccc(C2c3[nH]c4ccccc4c3CCN2C(=O)c2cc(C)n(C)n2)cc1 (stereo not given)	?	?	9%	?	17µM*	?
CCOC(=O)c1ccc(NC(=O)CCc2c(C)nc3c(c(C)nn3C)c2C)cc1	1%	·	·	·	-8%	·
O=C(Nc1cccc(S(=O)(=O)N2CCCCC2)c1)C1CCCN1S(=O)(=O)c1ccccc1F (stereo not given)	·	-1%	-2%	?	-3%	-9%
O=Cc1sc(Nc2ccccc2)nc1Cl	-17%	2%	-2%	-5%	?	-3%
O=C(O)c1cccc(-c2nnn(Cc3ccccc3Cl)n2)c1	1.6µM*	0.4µM*	0.45µM*	?	3µM*	?
COc1ccc(NC(=O)Nc2nnc(C)s2)cc1	21%	·	·	·	17µM*	·
CCOC(=O)N1N=C(c2ccc(OC)cc2)CC1(O)C(F)(F)F (stereo not given)	·	0.89µM*	1.1µM*	?	3.4µM*	?
COc1ccc(C(=O)Nc2nc3n(n2)C(c2ccc(F)cc2)C=C(c2ccc(Cl)cc2)N3)cc1 (stereo not given)	·	·	·	·	-14%	·
COc1ccc(-c2c[n+]3c(n2-c2ccc(C)cc2)CCCCC3)cc1	·	-50%	-34%	0.92µM*	0%	-8%
CN(C)S(=O)(=O)c1ccc(NC(=O)c2cc3ccccc3o2)cc1	0%	?	?	-2%	15µM*	-1%
CCCOc1ccc(CC2C(=O)Nc3ccc(Br)cc32)cc1 (stereo not given)	·	·	·	·	-12%	·
CCOc1ccc(N(C)S(=O)(=O)c2ccc(C)c(C(=O)Nc3nnc(C4CC4)s3)c2)cc1	·	-5%	0%	-19%	5%	-3%
Nn1c(SCC(=O)Nc2ccc3c(c2)OCCO3)nnc(CCC(=O)O)c1=O	·	-3%	-4%	?	13µM*	-1%
CC(=O)Nc1ccc(N(C(=O)Cn2nnc3ccccc32)C(C(=O)NCc2ccccc2)c2ccc(C)cc2)cc1 (stereo not given)	9%	·	·	·	-7%	·
O=C(Nn1c(C2CC2)nc2ccccc2c1=O)c1ccco1	4%	-3%	-2%	-5%	1%	-3%
Clc1ccc(-c2nc3ccccc3[nH]2)cn1	·	?	?	?	19µM*	10%
COc1ccc(S(=O)(=O)Nc2cccc(S(=O)(=O)N3CCCCC3)c2)cc1	·	·	·	-4%	·	2%
Cc1ccc(S(=O)(=O)N2CCCCC2)cc1NC(=O)c1ccc2c(=O)n3c(nc2c1)CCCCC3	-45%	-3%	-5%	12µM*	-1%	-11%
CCCC(=O)Nc1cccc(-c2nc3cc(C)c(C)cc3o2)c1	?	4µM*	2.2µM*	?	0.6µM*	?
Cn1c(O)c(N=NC(=O)c2cc(-c3cccs3)nc3ccccc23)c2ccccc21	-27%	-2%	3%	15µM*	2.7µM*	-9%
COc1ccc2c(c1)OCc1c-2oc2cc(OC)ccc12	13µM*	·	·	·	·	·
C/C(CC(=O)Nc1ccc(C)c(Cl)c1)=N\NC(=O)c1ccccn1	·	-4%	-1%	?	-3%	9%
O=C(Nc1ccc(F)c(F)c1)c1ccc(F)c(S(=O)(=O)N2CCC3(CC2)OCCO3)c1	-86%	-10%	-13%	7.3µM*	-1%	-7%
CC(C)c1nnc(NC(=O)C2CCCO2)s1 (stereo not given)	·	4%	2%	?	-4%	7%
Cc1ccc(C(=O)COC(=O)C2C3C=CC(C3)C2C(=O)OCC(=O)c2ccc(C)c(C)c2)cc1C (stereo not given)	-16%	4%	1%	13µM*	-8%	-9%
COc1cc2cc(/C=C/C(=O)c3ccco3)c(Cl)nc2cc1OC	?	-6%	-3%	9%	-5%	7%
Cc1cc(C)c(C(=O)/C=C/c2cccs2)c(=O)[nH]1	-4%	-3%	-4%	?	-1%	-13%
